Drawing on the supplement of paper PMC13380429, this text covers SARS-CoV-2 infection rate for 39 compounds.

A number with no mark means an inactive call.

This test concerns Vero E6 infected with SARS-CoV-2. Briefly: SARS-CoV-2 infection rate relative to infected DMSO; higher = more infection, active = 60 or less. The note with it: 24 h.
`CC1(C)[C@H]2CC[C@]1(C)[C@@H](O)[C@H]2O` [cis-exo-camphanediol-2,3] (10 µM): the SARS-CoV-2 infection rate was 106%.
On to `CN1CCC[C@@H]1CCSc1ccc(O)cc1` (10 µM), for which the SARS-CoV-2 infection rate was 112%.
In the case of `CCn1cc(C(=O)O)c(=O)c2ccc(C)nc21` [nalidixic-acid] (10 µM), the SARS-CoV-2 infection rate is 106%.
Regarding `OC(CCCN1CCN(c2ncc(F)cn2)CC1)c1ccc(F)cc1` (centres undefined) (10 µM), the SARS-CoV-2 infection rate is 108%.
In the case of `O=C1CCC[C@@H]2[C@H]3CCCN4CCC[C@@H](CN12)[C@@H]34` [matrine] (10 µM) it was 112%; in that of `CC(C)(C)NC[C@H](O)c1ccc(O)cc1Cl` [meluadrine] (10 µM), 94%; in that of `CS(=O)(=O)c1ccc([C@@H](CC2CCCC2)C(=O)Nc2nccs2)cc1` (10 µM), 104%.
`O=c1nc2ccccc2c2n1CC(CN1CCN(c3ccccc3)CC1)N2` (centres undefined) (10 µM): the SARS-CoV-2 infection rate is 93%.
As to `C(#Cc1nc2ncccc2nc1OCCN1CCCC1)c1ccccc1` (0.833333 µM), the SARS-CoV-2 infection rate was 86%.
`CC(=C(CCO)SSCC1CCCO1)N(C=O)Cc1cnc(C)nc1N` (stereo in doubt) [fursultiamine] (10 µM): the SARS-CoV-2 infection rate was 110%.
To `CC1CC(OC(=O)C(O)c2ccccc2)CC(C)(C)C1` (centres undefined) [cyclandelate] (10 µM) belongs 98%; to `CN(C)C(=O)[C@H](O)[C@H](Cc1ccccc1)NC(=O)c1cc2cc(Cl)ccc2[nH]1` (10 µM), 102%; to `CCC1=C(C)CN(C(=O)NCCc2ccc(S(=O)(=O)NC(=O)N[C@H]3CC[C@H](C)CC3)cc2)C1=O` [glimepiride] (10 µM), 99%.
To `N#Cc1ccc(C2CCCc3cncn32)cc1` (centres undefined) [fadrozole] (10 µM) belongs 102%.
As for `CC(C)(C)NCC(O)COc1ccc(NC(=O)NC2CCCCC2)cc1` (centres undefined) [talinolol] (10 µM), the SARS-CoV-2 infection rate was 106%.
As to `CC(C)(N)C(=O)N[C@H](COCc1ccccc1)C(=O)N1CCC2(CC1)CN(S(C)(=O)=O)c1ccccc12` [ibutamoren] (10 µM), the SARS-CoV-2 infection rate is 108%.
For the compound `CN(C)C/C=C/C(=O)Nc1cc2c(Nc3ccc(F)c(Cl)c3)ncnc2cc1O[C@H]1CCOC1` [afatinib] (0.833333 µM), the SARS-CoV-2 infection rate is 114%.
As for `Cc1cc(C)c(N)c(C#Cc2cccc(F)c2)n1` (10 µM), the SARS-CoV-2 infection rate was 97.5%.
For the compound `COc1ccc(-n2c(SCCCN3C(=O)c4cccc5cccc(c45)C3=O)nnc2-c2ccncc2)cc1` (0.833333 µM), the SARS-CoV-2 infection rate is 108%.
With `CCC[C@@H]1CC2=CC(=O)CC[C@]2(C)[C@H]2CC[C@@]3(C)[C@@H](CC[C@@]3(O)CCC(=O)O)[C@H]12` (10 µM), the SARS-CoV-2 infection rate is 104%.
Take `CC[C@H](CC[C@@H](C)[C@H]1CC[C@H]2[C@@H]3CC=C4C[C@@H](O)CC[C@]4(C)[C@H]3CC[C@]12C)C(C)C` [beta-Sitosterol] (10 µM): the SARS-CoV-2 infection rate was 99%.
On to `N[C@@H](CC(=O)N1CCn2c(nnc2C(F)(F)F)C1)Cc1cc(F)c(F)cc1F` [sitagliptin] (10 µM), for which the SARS-CoV-2 infection rate is 98%.
To `Nc1ncnc2c1c(-c1ccc(Cl)cc1)nn2-c1cccc(-c2cnnn2Cc2cccc(-c3ccccc3)c2)c1` (10 µM) belongs 104%; to `O=c1cc(-c2ccc(O)cc2)oc2cc(O)cc(O)c12` [apigenin] (10 µM), 104%.
In the case of `CC(=O)OCC(=O)[C@@]1(O)CC[C@H]2[C@@H]3CCC4=CC(=O)CC[C@]4(C)[C@@]3(F)[C@@H](O)C[C@@]21C` (10 µM), the SARS-CoV-2 infection rate is 99.5%.
As to `CCN(CC)CCOC(=O)C1(c2ccccc2)CCCC1` [caramiphen] (10 µM), the SARS-CoV-2 infection rate was 95.5%.
Take `CCOC(=O)[C@H](CCc1ccccc1)N[C@@H](C)C(=O)N1[C@H](C(=O)O)C[C@@H]2CCC[C@@H]21` [ramipril] (10 µM): the SARS-CoV-2 infection rate was 98.5%.
For the compound `C[C@H](CCC(=O)NCCS(=O)(=O)O)[C@H]1CC[C@H]2[C@@H]3[C@H](O)C[C@@H]4C[C@H](O)CC[C@]4(C)[C@H]3C[C@H](O)[C@]12C` [taurocholate] (10 µM), the SARS-CoV-2 infection rate was 116%.
With `Clc1ccc(C2(c3ccc(-c4cn[nH]c4)cc3)CCNCC2)cc1` (0.833333 µM), the SARS-CoV-2 infection rate is 112%.
In the case of `CC(COc1ccccc1)NC(C)C(O)c1ccc(O)cc1` (centres undefined) [isoxsuprine] (10 µM) it was 109%; in that of `COc1ccc2c(c1)CN(C)CC2c1ccc(Cl)c(Cl)c1` (centres undefined) [diclofensine] (10 µM), 106%.
To `N#Cc1c(N)nc(SCc2csc(-c3ccc(Cl)cc3)n2)c(C#N)c1-c1ccc(OCCO)cc1` [capadenoson] (10 µM) belongs 115%.
As for `CC(=O)OC[C@H]1O[C@@](COC(C)=O)(O[C@H]2O[C@H](COC(C)=O)[C@@H](OC(C)=O)[C@H](OC(C)=O)[C@H]2OC(C)=O)[C@@H](OC(C)=O)[C@@H]1OC(C)=O` [sucrose-octaacetate] (10 µM), the SARS-CoV-2 infection rate was 103%.
Consider `Nn1cnc2cc3ccccc3cc2c1=O` [centazolone] (10 µM), for which the SARS-CoV-2 infection rate was 116%.
For the compound `OCc1ccc(O[C@@H]2O[C@H](CO)[C@@H](O)[C@H](O)[C@H]2O)cc1` [gastrodin] (10 µM), the SARS-CoV-2 infection rate was 106%.
In the case of `COC(=O)C1=C(C)NC(C)=C(C(=O)OCCSc2ccccc2)[C@@H]1C` (10 µM) it was 94.5%; in that of `CN1C(=O)N(C)C2C1N(C)C(=O)N2C` (centres undefined) [mebicar] (10 µM), 107%.
Consider `C=C(CC)C(=O)c1ccc(OCC(=O)O)c(Cl)c1Cl` [etacrynic-acid] (10 µM), for which the SARS-CoV-2 infection rate was 98.5%.
For `O=C(O)c1cccnc1C(=O)O` [quinolinic-acid] (10 µM), the SARS-CoV-2 infection rate was 108%.
